Read-out in test [1]: Macrophage colony-stimulating factor (MCSF), CSF1 (gene 1435)
Kind of test: BSK_hDFCGF_MCSF: BioMAP Diversity Plus: hDFCGF Assay for Macrophage colony-stimulating factor (MCSF) Biomarker Activity (AID 2283060). As to conditions: primary human foreskin fibroblasts; actives raise or lower the signal. An outline of the steps:
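fibroblasts (human foreskin, primary), 24 h post-dose; M-CSF by ELISA; bidirectional fit, DMSO = baseline.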

A short description of test [2]: BSK_hDFCGF_SRB: Viability Assessment in the BioMAP Diversity Plus: hDFCGF Assay (AID 2283061).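 Also: cells exposed to compound for 24 h before the read.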 The settings on record: primary human foreskin fibroblasts. An outline of the steps:
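SRB-based viability read on primary human skin fibroblasts at 24 h: TCA fixation, 0.1% dye, 560 nm. Gain or loss of signal is fitted against the DMSO negative control.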

Read-out in test [3]: TIMP metallopeptidase inhibitor 1 (TIMP1), TIMP1 (gene 7076)
Put plainly: BSK_hDFCGF_TIMP1: BioMAP Diversity Plus: hDFCGF Assay for TIMP metallopeptidase inhibitor 1 (TIMP1) Biomarker Activity (AID 2283062). The settings on record: primary human foreskin fibroblasts; actives raise or lower the signal. The essentials: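 Bidirectional curve fitting against DMSO baseline yielded this endpoint, based on ELISA detection of TIMP-1 in primary human foreskin fibroblasts exposed to compound for 24 h.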

Read-out in test [4]: Matrix Metallopeptidase 1 (MMP1), MMP1 (gene 4312)
Kind of test: BSK_hDFCGF_MMP1: BioMAP Diversity Plus: hDFCGF Assay for Matrix Metallopeptidase 1 (MMP1) Biomarker Activity (AID 2283064). The settings on record: primary human foreskin fibroblasts; actives raise or lower the signal. The essentials:
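MMP1 levels quantified by ELISA 24 h after dosing human dermal fibroblast cultures, with parallel SRB total-protein staining for overt cytotoxicity. Data fitted in both directions against DMSO baseline.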

Read-out in test [5]: Vascular cell adhesion molecule 1 (VCAM1), VCAM1 (gene 7412)
Kind of test: BSK_hDFCGF_VCAM1: BioMAP Diversity Plus: hDFCGF Assay for Vascular cell adhesion molecule 1 (VCAM1) Biomarker Activity (AID 2283065).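 As to AC50: VCAM-1 protein level quantified by ELISA after 24 h chemical exposure.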 As to conditions: primary human foreskin fibroblasts; actives raise or lower the signal. An outline of the steps: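 Measured after 24 h chemical treatment of primary human skin fibroblasts, VCAM-1 was detected by ELISA and concentration-response analysed in both directions versus DMSO vehicle.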

Read-out in test [6]: Plasminogen activator inhibitor-1 (PAI1), SERPINE1 (gene 5054)
Put plainly: BSK_hDFCGF_PAI1: BioMAP Diversity Plus: hDFCGF Assay for Plasminogen activator inhibitor-1 (PAI1) Biomarker Activity (AID 2283066). As to conditions: primary human foreskin fibroblasts; actives raise or lower the signal. The essentials:
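Human skin fibroblast cultures receive chemical for 24 h before PAI-1 is measured by ELISA; signal changes are fitted bidirectionally against DMSO-treated wells.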

Read-out in test [7]: Intercellular Adhesion Molecule 1 (ICAM1), ICAM1 (gene 3383)
Kind of test: BSK_KF3CT_ICAM1: BioMAP Diversity Plus: KF3CT Assay for Intercellular Adhesion Molecule 1 (ICAM1) Biomarker Activity (AID 2283067). As to conditions: primary human keratinocytes with fibroblasts; actives raise or lower the signal. An outline of the steps:
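Bidirectional curve fitting against a DMSO baseline was applied to ICAM-1 ELISA signal from primary human skin co-cultures harvested 24 h after treatment, with SRB staining of parallel wells for overt cytotoxicity.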

Read-out in test [8]: Interferon-gamma inducible Protein 10 (IP10), CXCL10 (gene 3627)
Put plainly: BSK_KF3CT_IP10: BioMAP Diversity Plus: KF3CT Assay for Interferon-gamma inducible Protein 10 (IP10) Biomarker Activity (AID 2283068). As to conditions: primary human keratinocytes with fibroblasts; actives raise or lower the signal. An outline of the steps: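 In a primary skin co-culture of keratinocytes and fibroblasts, IP-10 is quantified by ELISA at 24 h after dosing. SRB staining of parallel wells monitors overt toxicity. Curves are fitted both directions against DMSO.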

Test [9] in a line: BSK_KF3CT_SRB: Viability Assessment in the BioMAP Diversity Plus: KF3CT Assay (AID 2283069).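 Also: total protein by sulforhodamine B staining as a cytotoxicity measure; read 24 h after compound addition.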 The settings on record: primary human keratinocytes with fibroblasts. The essentials: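 Cytotoxicity was gauged by SRB staining (0.1% SRB, 10% TCA fixation, 560 nm) of parallel cultures at 24 h. The cells were primary human skin keratinocytes co-cultured with fibroblasts, and activity was fitted in both directions against DMSO.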

Read-out in test [10]: Interleukin-1 alpha (IL1a), IL1A (gene 3552)
Kind of test: BSK_KF3CT_IL1a: BioMAP Diversity Plus: KF3CT Assay for Interleukin-1 alpha (IL1a) Biomarker Activity (AID 2283070). As to conditions: primary human keratinocytes with fibroblasts; actives raise or lower the signal. An outline of the steps: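 IL-1a was detected by ELISA 24 h after chemical treatment of a co-culture of human skin keratinocytes and foreskin fibroblasts. Gain or loss of signal was fitted against the DMSO baseline.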

Read-out in test [11]: TIMP metallopeptidase inhibitor 2 (TIMP2), TIMP2 (gene 7077)
Put plainly: BSK_KF3CT_TIMP2: BioMAP Diversity Plus: KF3CT Assay for TIMP metallopeptidase inhibitor 2 (TIMP2) Biomarker Activity (AID 2283071). The settings on record: primary human keratinocytes with fibroblasts; actives raise or lower the signal. The essentials:
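Measurements come from ELISA detection of TIMP-2 at 24 hours in a dosed human keratinocyte and foreskin fibroblast co-culture. DMSO serves as negative control and baseline.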

Read-out in test [12]: Transforming growth factor beta 1 (TGFb1), TGFB1 (gene 7040)
Kind of test: BSK_KF3CT_TGFb1: BioMAP Diversity Plus: KF3CT Assay for Transforming growth factor beta 1 (TGFb1) Biomarker Activity (AID 2283072). As to conditions: primary human keratinocytes with fibroblasts; actives raise or lower the signal. The essentials: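 TGF-b1 ELISA on a 24 h dosed co-culture of human keratinocytes and foreskin fibroblasts; cytotoxicity tracked in parallel cultures by SRB staining.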

Read-out in test [13]: C-C motif chemokine 2 (Homo sapiens) (UniProt P13500)
Put plainly: BSK_KF3CT_MCP1: BioMAP Diversity Plus: KF3CT Assay for Monocyte Chemoattractant Protein 1 (MCP1/CCL2) Biomarker Activity (AID 2283073). As to conditions: primary human keratinocytes with fibroblasts; actives raise or lower the signal. An outline of the steps:
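Biomarker MCP-1 is measured by ELISA in primary human keratinocytes co-cultured with foreskin fibroblasts, 24 h after chemical treatment; DMSO serves as the negative control and activity baseline.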

Read-out in test [14]: Matrix Metallopeptidase 9 (MMP9), MMP9 (gene 4318)
Kind of test: BSK_KF3CT_MMP9: BioMAP Diversity Plus: KF3CT Assay for Matrix Metallopeptidase 9 (MMP9) Biomarker Activity (AID 2283074). The settings on record: primary human keratinocytes with fibroblasts; actives raise or lower the signal. An outline of the steps:
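MMP-9 quantified by ELISA after 24 h chemical treatment of primary human skin keratinocyte/fibroblast co-cultures; gain or loss fitted against DMSO, with parallel SRB staining (0.1% SRB, 560 nm) for overt cytotoxicity.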

Read-out in a further test: CD40, CD40 (gene 958)
Kind of test: BSK_LPS_CD40: BioMAP Diversity Plus: LPS Assay for CD40 Biomarker Activity (AID 2283076). As to conditions: primary human HUVEC with PBMC; actives raise or lower the signal. An outline of the steps:
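Using a multiplexed primary human co-culture (umbilical vein endothelium plus PBMC), CD40 was read by ELISA 24 h after dosing, with cytotoxicity tracked by sulforhodamine B staining of parallel cultures and activity fitted bidirectionally versus DMSO.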

Read-out in test [15]: E-selectin (Homo sapiens) (UniProt P16581)
Put plainly: BSK_LPS_Eselectin: BioMAP Diversity Plus: LPS Assay for Eselectin Biomarker Activity (AID 2283077). As to conditions: primary human HUVEC with PBMC; actives raise or lower the signal. An outline of the steps:
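Dose chemical onto LPS-driven HUVEC/PBMC co-culture; after 24 h, run ELISA for E-selectin; fit up- and down-going responses relative to DMSO control.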

Read-out in test [16]: Interleukin-8 (IL8), CXCL8 (gene 3576)
Put plainly: BSK_LPS_IL8: BioMAP Diversity Plus: LPS Assay for Interleukin-8 (IL8) Biomarker Activity (AID 2283078). As to conditions: primary human HUVEC with PBMC; actives raise or lower the signal. The essentials: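 In this LPS system, chemical-treated human umbilical vein endothelium/PBMC co-cultures were harvested at 24 h for IL-8 ELISA.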

Test [17] can be described thus: BSK_LPS_SRB: Viability Assessment in the BioMAP Diversity Plus: LPS Assay (AID 2283079).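 Also: total protein by sulforhodamine B absorbance as a cytotoxicity measure; measured one day after compound addition; fitted in both directions against DMSO so loss or gain of signal counts.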 As to conditions: primary human HUVEC with PBMC. The essentials: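 Cytotoxicity endpoint in human endothelial–PBMC co-culture: 24 h exposure, then SRB (0.1%) staining, 560 nm read.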
Read-out in test [18]: urokinase plasminogen activator (uPA), PLAU (gene 5328)
Kind of test: BSK_KF3CT_uPA: BioMAP Diversity Plus: KF3CT Assay for urokinase plasminogen activator (uPA) Biomarker Activity (AID 2283075). The settings on record: primary human keratinocytes with fibroblasts; actives raise or lower the signal. The essentials: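 ELISA read-out of uPA 24 h after dosing human skin keratinocytes co-cultured with foreskin fibroblasts. Signal change fitted both ways relative to DMSO; sulforhodamine B on parallel cultures marks overt cytotoxicity.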

This is an account of results in PubChem BioAssay (EPA / NIEHS).

Calls of active or inactive are those of the source. The calls were made as follows: active = hit-call score of the fitted dose curve at least 0.9, where 1 is the maximum; inactive = score below 0.9.

Sequence of E-selectin (Homo sapiens) (P16581 whole entry, looked up): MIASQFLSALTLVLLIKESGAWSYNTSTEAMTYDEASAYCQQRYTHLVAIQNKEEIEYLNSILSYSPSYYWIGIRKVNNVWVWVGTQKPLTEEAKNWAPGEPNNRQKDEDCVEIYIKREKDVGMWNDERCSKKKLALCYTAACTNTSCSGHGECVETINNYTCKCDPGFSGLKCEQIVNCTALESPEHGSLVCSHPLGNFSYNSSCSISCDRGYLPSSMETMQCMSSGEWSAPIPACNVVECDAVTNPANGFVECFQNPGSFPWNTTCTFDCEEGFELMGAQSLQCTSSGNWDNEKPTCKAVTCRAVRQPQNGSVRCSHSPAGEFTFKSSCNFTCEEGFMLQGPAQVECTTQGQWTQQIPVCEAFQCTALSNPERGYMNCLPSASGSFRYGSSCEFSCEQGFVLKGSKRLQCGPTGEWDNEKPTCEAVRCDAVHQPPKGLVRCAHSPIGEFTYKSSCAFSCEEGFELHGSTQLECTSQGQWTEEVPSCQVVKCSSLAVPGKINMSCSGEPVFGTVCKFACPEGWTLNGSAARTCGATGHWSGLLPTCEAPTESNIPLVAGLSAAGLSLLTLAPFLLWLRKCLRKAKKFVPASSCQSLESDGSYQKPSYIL

The AC50 is the concentration at which the activity in the assay is half-maximal. For `CC(CCl)OP(=O)(OC(C)CCl)OC(C)CCl` (stereo not given), the result in test [1], in test [2], in [3], in test [4], in [5] and in test [7] was inactive. Further, the result in [8], in [9], in test [10], in test [11], in test [12] and in test [13] was inactive. For the same molecule, the outcome in test [14] is “inactive”; with CD40, CD40 (gene 958), “inactive”; in test [15] it was “inactive”; in test [16], “inactive”; in [17], “inactive”. For the same molecule, the AC50 in test [6] was 0.0159 µM (active).

Regarding `CC(=O)Nc1ccc(N=Nc2cc(C)ccc2O)cc1`, the AC50 was 30.8 µM (active) in [1]; 31 µM (active) in test [4]; 30.2 µM (active) in test [5]; 34 µM (active) in test [8]; 20 µM (active) in test [10]. The result in [2], in test [3], in test [6], in [9], in test [11] and in [12] was inactive. Further, the outcome was “inactive” in test [13]; “inactive” in test [14]; “inactive” in [18]; “inactive” with CD40, CD40 (gene 958); “inactive” in test [15]; “inactive” in [16]. Further, the result in [17] was inactive.

As for `Oc1ccc(Nc2ccccc2)cc1`, the outcome in test [1], in [2], in test [3], in test [4], in test [8] and in [9] was inactive. Moreover, the result in test [11], in test [13], in test [14], in test [15], in test [16] and in [17] was inactive. Moreover, the AC50 in test [5] was 3.97 µM (active); in [6] it was 17.1 µM (active); in test [10], 5.84 µM (active); in test [12], 20 µM (active); in the test with CD40, CD40 (gene 958), 20 µM (active).

On to `Nc1ccc([N+](=O)[O-])cc1O`, for which the result in test [1], in test [2], in [3], in [4], in test [5] and in test [6] was inactive. Further, the outcome in test [8], in test [9], in [10], in test [11], in test [12] and in [13] was inactive. In addition, the outcome in [14] was “inactive”; with CD40, CD40 (gene 958) it was “inactive”; in test [15], “inactive”; in test [16] it was “inactive”; in test [17] it was “inactive”.
